# Test results: ChEMBL document CHEMBL2218924, “A broad activity screen in support of a chemogenomic map for kinase signalling research and drug discovery” (Biochem J, 2013)
# Experiments:
# [1] = molecular target: RAC-gamma serine/threonine-protein kinase (Homo sapiens) (UniProt Q9Y243); details: at 10 µM
# [2] = molecular target: Protein kinase C alpha type (Homo sapiens) (UniProt P17252); details: at 1 µM
# [3] = molecular target: Protein kinase C alpha type (Homo sapiens) (UniProt P17252); details: at 10 µM
# [4] = molecular target: Protein kinase C beta type (Homo sapiens) (UniProt P05771); details: at 1 µM
# Chain of Protein kinase C beta type (Homo sapiens) (P05771 2-671 limits assumed): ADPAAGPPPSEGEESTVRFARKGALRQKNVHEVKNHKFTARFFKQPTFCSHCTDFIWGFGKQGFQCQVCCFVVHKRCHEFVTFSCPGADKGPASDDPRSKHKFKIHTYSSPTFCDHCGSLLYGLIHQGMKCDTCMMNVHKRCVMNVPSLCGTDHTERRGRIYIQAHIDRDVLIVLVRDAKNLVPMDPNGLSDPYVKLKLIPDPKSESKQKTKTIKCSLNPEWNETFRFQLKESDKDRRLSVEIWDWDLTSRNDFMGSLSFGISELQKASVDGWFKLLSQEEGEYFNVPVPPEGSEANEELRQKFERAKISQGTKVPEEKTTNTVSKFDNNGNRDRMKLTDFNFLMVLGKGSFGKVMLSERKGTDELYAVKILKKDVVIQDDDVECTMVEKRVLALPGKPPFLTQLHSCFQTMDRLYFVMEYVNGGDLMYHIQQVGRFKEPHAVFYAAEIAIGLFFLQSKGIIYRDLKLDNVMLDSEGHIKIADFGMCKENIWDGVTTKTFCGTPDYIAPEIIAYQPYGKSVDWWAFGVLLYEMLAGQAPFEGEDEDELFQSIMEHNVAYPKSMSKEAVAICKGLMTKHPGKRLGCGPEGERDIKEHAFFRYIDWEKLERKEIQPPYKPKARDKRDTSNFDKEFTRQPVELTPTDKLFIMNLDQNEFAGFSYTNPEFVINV
# [5] = molecular target: Protein kinase C beta type (Homo sapiens) (UniProt P05771); details: at 10 µM
# [6] = molecular target: Protein kinase C beta type (Homo sapiens) (UniProt P05771); details: at 1 µM; remark: listed apart in the source
# [7] = molecular target: Protein kinase C beta type (Homo sapiens) (UniProt P05771); details: at 10 µM; remark: listed apart in the source
# [8] = molecular target: Protein kinase C gamma type (Homo sapiens) (UniProt P05129); details: at 1 µM
# [9] = molecular target: Protein kinase C gamma type (Homo sapiens) (UniProt P05129); details: at 10 µM
# [10] = molecular target: Protein kinase C delta type (Homo sapiens) (UniProt Q05655); details: at 1 µM
# Chain of Protein kinase C delta type (Homo sapiens) (Q05655 whole entry, looked up): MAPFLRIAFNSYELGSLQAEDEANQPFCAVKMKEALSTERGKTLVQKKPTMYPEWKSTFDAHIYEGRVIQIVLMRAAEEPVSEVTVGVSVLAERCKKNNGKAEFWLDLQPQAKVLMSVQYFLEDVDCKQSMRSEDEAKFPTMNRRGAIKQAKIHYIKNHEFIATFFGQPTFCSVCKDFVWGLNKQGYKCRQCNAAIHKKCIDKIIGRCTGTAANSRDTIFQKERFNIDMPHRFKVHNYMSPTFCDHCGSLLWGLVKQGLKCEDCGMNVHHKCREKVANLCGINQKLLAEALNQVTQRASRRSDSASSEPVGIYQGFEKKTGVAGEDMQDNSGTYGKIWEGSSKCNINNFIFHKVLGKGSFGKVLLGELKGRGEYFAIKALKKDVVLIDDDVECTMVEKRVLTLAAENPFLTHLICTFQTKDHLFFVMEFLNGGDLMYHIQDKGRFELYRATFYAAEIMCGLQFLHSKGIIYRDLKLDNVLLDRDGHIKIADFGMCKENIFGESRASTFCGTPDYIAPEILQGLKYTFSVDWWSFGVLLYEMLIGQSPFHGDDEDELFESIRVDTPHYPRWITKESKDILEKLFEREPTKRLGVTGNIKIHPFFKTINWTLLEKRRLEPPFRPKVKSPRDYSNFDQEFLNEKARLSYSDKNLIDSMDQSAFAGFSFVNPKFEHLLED
# [11] = molecular target: Protein kinase C delta type (Homo sapiens) (UniProt Q05655); details: at 10 µM
# [12] = molecular target: T1, Protein kinase C epsilon type (Homo sapiens) (UniProt Q02156); details: at 1 µM
# T1 sequence (whole entry): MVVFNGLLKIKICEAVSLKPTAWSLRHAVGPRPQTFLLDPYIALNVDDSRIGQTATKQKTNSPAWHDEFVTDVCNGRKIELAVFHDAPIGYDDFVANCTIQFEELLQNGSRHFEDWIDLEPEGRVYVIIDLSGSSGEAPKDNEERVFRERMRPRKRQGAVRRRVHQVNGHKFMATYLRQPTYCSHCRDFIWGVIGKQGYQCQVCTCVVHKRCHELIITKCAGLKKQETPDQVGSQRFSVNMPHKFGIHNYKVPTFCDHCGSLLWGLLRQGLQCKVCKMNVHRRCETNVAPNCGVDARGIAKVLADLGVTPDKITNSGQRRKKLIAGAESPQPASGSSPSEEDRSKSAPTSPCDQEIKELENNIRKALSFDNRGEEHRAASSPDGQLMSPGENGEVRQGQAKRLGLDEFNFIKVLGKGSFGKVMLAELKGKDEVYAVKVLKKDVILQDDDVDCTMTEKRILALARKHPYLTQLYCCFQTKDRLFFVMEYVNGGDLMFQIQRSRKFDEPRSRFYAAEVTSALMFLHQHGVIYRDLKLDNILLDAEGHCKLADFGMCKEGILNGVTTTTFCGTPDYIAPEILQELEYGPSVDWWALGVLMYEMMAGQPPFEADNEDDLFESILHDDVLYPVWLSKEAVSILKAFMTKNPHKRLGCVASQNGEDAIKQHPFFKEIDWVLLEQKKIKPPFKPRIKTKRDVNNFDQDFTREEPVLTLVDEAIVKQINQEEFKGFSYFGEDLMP
# [13] = molecular target: T1, Protein kinase C epsilon type (Homo sapiens); details: at 10 µM
# Chain of RAC-gamma serine/threonine-protein kinase (Homo sapiens) (Q9Y243 whole entry): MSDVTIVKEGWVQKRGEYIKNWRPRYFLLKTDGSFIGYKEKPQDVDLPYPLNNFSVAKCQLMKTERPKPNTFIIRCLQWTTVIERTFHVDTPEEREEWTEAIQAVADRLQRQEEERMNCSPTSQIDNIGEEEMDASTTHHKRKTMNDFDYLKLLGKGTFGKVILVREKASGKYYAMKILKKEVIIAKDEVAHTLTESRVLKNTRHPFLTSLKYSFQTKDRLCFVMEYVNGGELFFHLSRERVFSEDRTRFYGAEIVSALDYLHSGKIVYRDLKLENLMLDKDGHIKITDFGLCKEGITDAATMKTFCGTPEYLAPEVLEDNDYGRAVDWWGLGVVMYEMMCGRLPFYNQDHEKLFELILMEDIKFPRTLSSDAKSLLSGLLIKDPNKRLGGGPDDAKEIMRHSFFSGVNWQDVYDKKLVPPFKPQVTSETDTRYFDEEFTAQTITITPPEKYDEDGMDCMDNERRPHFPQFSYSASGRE
SMILES,residual activity [1],residual activity [2],residual activity [3],residual activity [4],residual activity [5],residual activity [6],residual activity [7],residual activity [8],residual activity [9],residual activity [10],residual activity [11],residual activity [12],residual activity [13]
COC(=O)[C@@]1(O)C[C@H]2O[C@]1(C)n1c3ccccc3c3c4c(c5c6ccccc6n2c5c31)C(=O)NC4,3%,19%,0%,53%,13%,67%,18%,19%,2%,18%,3%,51%,10%
CC(C)(C)c1cc(C=C(C#N)C#N)cc(Br)c1O,97%,106%,–,106%,97%,108%,108%,98%,103%,98%,97%,108%,–
CCn1cnc2c(Nc3cccc(Cl)c3)nc(N[C@@H]3CCCC[C@@H]3N)nc21,61%,89%,58%,98%,85%,99%,92%,81%,45%,86%,59%,100%,80%
O=C1NC(=O)c2c1c1c3ccccc3n3c1c1c2c2ccccc2n1C1CCC3O1,84%,96%,–,95%,91%,–,–,92%,96%,–,–,–,–
COc1ccc2c(c1)/C(=C/c1cnc[nH]1)C(=O)N2,–,–,–,–,–,–,–,–,–,96%,61%,–,80%
c1cc(-c2cnn3cc(-c4ccc(OCCN5CCCCC5)cc4)cnc23)ccn1,–,–,–,118%,104%,–,–,–,–,–,–,–,103%
C[S+]([O-])c1ccc(-c2nc(-c3ccc(F)cc3)c(-c3ccncc3)[nH]2)cc1 (stereo unspecified),75%,107%,90%,101%,70%,104%,75%,104%,103%,105%,105%,125%,105%
O=[N+]([O-])/C=C/c1ccc2c(c1)OCO2,106%,111%,111%,113%,–,–,106%,103%,67%,99%,95%,81%,81%
N/C(=N\[N+](=O)[O-])N/N=C\c1ccc(-c2cccc([N+](=O)[O-])c2)o1,77%,–,–,–,–,–,–,91%,94%,–,–,–,–
O=C1c2ccccc2-c2nc3nnnn3nc21,100%,–,–,–,–,101%,–,–,–,–,–,–,–
COc1ccc2c(c[n+](C)c3c4cc5c(cc4ccc23)OCO5)c1OC,63%,110%,100%,–,–,87%,–,–,–,–,–,88%,78%
CC(C)[C@H](CO)Nc1nc(Nc2cccc(Cl)c2)c2ncn(C(C)C)c2n1,84%,–,–,–,–,120%,96%,102%,101%,–,–,–,92%
O=C1Nc2ccc3ncsc3c2/C1=C/c1c[nH]cn1,30%,67%,18%,55%,12%,67%,43%,69%,21%,15%,5%,27%,9%
CCc1nc(-c2ccc(OC)cc2)[nH]c1-c1ccncc1,–,–,105%,127%,105%,–,–,108%,108%,107%,105%,104%,109%
COc1cc2ncnc(Nc3ccc(OCc4ccccc4)cc3)c2cc1OC,103%,117%,114%,123%,106%,105%,101%,105%,108%,104%,106%,104%,119%
O=c1[nH]c2ccccc2n1C1CCN(Cc2ccc(-c3nc4cc5[nH]cnc5cc4nc3-c3ccccc3)cc2)CC1,69%,104%,104%,102%,93%,88%,93%,108%,98%,107%,111%,87%,100%
COc1cc(OC)c(/C=C2\C(=O)Nc3ccccc32)c(OC)c1,80%,–,–,105%,103%,103%,101%,98%,–,–,–,95%,107%
